# Data as given in the supplement of paper PMC7380943.
# ± gives the standard deviation of the averaged measurements.
# Tested on: CLZ3 (HCA2 human fibroblast dual HR-NHEJ reporter)
# Experiment: NHEJ repair efficiency (GFP+ cells) relative to control (log10 fold); higher = more non-homologous end joining
# Details: 5 µM; doxycycline 0.5 ug/mL
# 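Wherever HR repair efficiency (tdTomato+ cells) relative to control is given: compound given one day before doxycycline, which switches on I-SceI endonuclease expression to create double-strand breaks within the integrated reporter.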
# 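Wherever NHEJ repair efficiency (GFP+ cells) relative to control is given: compound given one day ahead of doxycycline, which switches on I-SceI endonuclease to cut the chromosomally integrated reporter and create DSBs.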
row,SMILES,NHEJ repair efficiency (log10)
1,O=c1c(O[C@@H]2O[C@H](CO)[C@@H](O)[C@H](O)[C@H]2O[C@@H]2O[C@H](CO)[C@@H](O)[C@H](O)[C@H]2O)c(-c2ccc(O)c(O)c2)oc2cc(O)cc(O)c12 [Baimaside],0.0574
2,COc1cc2c(=O)c(-c3ccc(O)cc3)coc2cc1O [Glycitein],0.0336
3,COc1cc2ccc(=O)oc2cc1OC [Scoparone],0.0322
4,OC[C@H]1NC[C@H](O)[C@@H](O)[C@@H]1O [1-Deoxynojirimycin],0.0355
5,C=CCc1ccc(O)c(OC)c1 [Eugenol],0.027
6,COc1ccc2cc1Oc1ccc(cc1)C[C@H]1c3cc(c(OC)cc3CCN1C)Oc1c(OC)c(OC)cc3c1[C@H](C2)N(C)CC3 [Tetrandrine],0.294
7,NC(=O)c1cccnc1 [Nicotinamide],0.139
8,O=C(CCc1ccc(O)cc1)c1c(O)cc(O)cc1O[C@@H]1OC(CO)[C@@H](O)[C@@H](O)C1O (some centres not stated) [Phloridzin],-0.0404 ± 0.071
9,O=c1oc2c(O)c(O)cc3c(=O)oc4c(O)c(O)cc1c4c23 [Ellagic Acid],-0.0512
10,COc1ccc(-c2cc(=O)c3c(O)cc(O)cc3o2)cc1 [Acacetin],-0.203
11,O=C1C[C@@H](c2ccc(O[C@@H]3O[C@H](CO)[C@@H](O)[C@H](O)[C@H]3O)cc2)Oc2cc(O)ccc21 [Liquiritin],-0.084
12,COC(=O)[C@H]1O[C@@H](Oc2cc3oc(-c4ccc(O)cc4)cc(=O)c3c(O)c2O)[C@H](O)[C@@H](O)[C@@H]1O [Scutellarin Methyl Ester],-0.156
13,O=C(O)C(O)Cc1ccc(O)c(O)c1 (configuration not stated) [Sodium Danshensu],-0.0204
14,O=C(O[C@@H]1Cc2c(O)cc(O)cc2O[C@H]1c1cc(O)c(O)c(O)c1)c1cc(O)c(O)c(O)c1 [(-)Gallocatechin gallate],-0.12
15,COc1ccc(-c2cc(=O)c3c(O)c(OC)c(O)cc3o2)cc1 [Pectolinarigenin],-0.0149
16,CC(C)=CCc1c(-c2ccc(O)cc2O)oc2c3c(cc(O)c2c1=O)OC(C)(C)C=C3 [Morusin],0.0648

row,SMILES,NHEJ repair efficiency (log10)
1,CC(=O)[C@H]1CC[C@H]2[C@@H]3CCC4=CC(=O)CC[C@]4(C)[C@H]3CC[C@]12C [Lutin],0.0637
2,O=C(/C=C/c1ccc(O)c(O)c1)O[C@H](C(=O)O)[C@H](OC(=O)/C=C/c1ccc(O)c(O)c1)C(=O)O [Chicoric Acid],0.0111
3,C[C@@]12C[C@@]3(O)O[C@@H](O1)[C@]1(COC(=O)c4ccc(O)cc4)[C@@H]3C[C@]12O[C@@H]1O[C@H](CO)[C@@H](O)[C@H](O)[C@H]1O [Oxypaeoniflorin],0.00873
4,COc1cc2ccc(=O)oc2cc1O [Scopoletin],-0.0239
5,COc1cc(O)cc(O)c1C(=O)/C=C/c1ccccc1 [Cardamonin],0.233
6,O=c1oc2c(O)cc(O)cc2c2oc3cc(O)c(O)cc3c12 [Isodemethylwedelolacton],-0.0118
7,CC1(C)O[C@H]1COc1c2ccoc2cc2oc(=O)ccc12 [Oxypeucedanin],0.0689
8,COc1cc(OC)c2ccc(=O)oc2c1 [Citropten],0.137
9,COc1cc(/C=C/C(=O)CC(=O)/C=C/c2ccc(O)c(OC)c2)ccc1O [Curcumin],0.317
10,C=C[C@H]1[C@H](O[C@@H]2O[C@H](CO)[C@@H](O)[C@H](O)[C@H]2O)OC=C(C(=O)OC)[C@H]1CC(=O)O [Secoxyloganin],0.0169
11,C=C(C)[C@@H]1CC[C@]2(C(=O)O)CC[C@]3(C)[C@H](CC[C@@H]4[C@@]5(C)CC[C@H](O[C@@H]6OC[C@H](O)[C@H](O)[C@H]6O[C@@H]6O[C@@H](C)[C@H](O)[C@@H](O)[C@H]6O)[C@@](C)(CO)[C@@H]5CC[C@]43C)[C@@H]12 [Anemoside A3],0.0688
12,OCC1=C[C@@H](O)[C@]2(O[C@@H]3O[C@H](CO)[C@@H](O)[C@H](O)[C@H]3O)C=CO[C@@H](O[C@@H]3O[C@H](CO)[C@@H](O)[C@H](O)[C@H]3O)[C@H]12 [Melittoside],-0.134
13,O=C(/C=C/C=C/c1ccc2c(c1)OCO2)N1CCCCC1 [Piperine],0.0542
14,C=C1C[C@]2(O)O[C@@]3(CC2=C(C)C)[C@@H](C)CC[C@@H]13 [Isocurcumenol],-0.116
15,COc1ccc2[nH]cc(CCNC(C)=O)c2c1 [Melatonin],0.0863

# Tested on: CLZ3 (HCA2 human fibroblast dual HR-NHEJ reporter)
# Experiment: HR repair efficiency (tdTomato+ cells) relative to control (log10 fold); higher = more homologous recombination
# Details: 5 µM; doxycycline 0.5 ug/mL
row,SMILES,HR repair efficiency (log10)
1,C/C=C(\C)C(=O)OC1c2c(ccc3ccc(=O)oc23)OC(C)(C)C1OC(=O)/C(C)=C/C (configuration not stated) [Praeruptorin B],0.0577
2,Cc1cc(O)cc(O[C@@H]2O[C@H](CO)[C@@H](O)[C@H](O)[C@H]2O)c1 [Orcinol Glucoside],-0.0841
3,"COc1cc(OC)c2ccc(=O)oc2c1 [5,7-Dimethoxycoumarin]",0.0758
4,C=C1C[C@@]23CC[C@H]4[C@@](C)(CCC[C@@]4(C)C(=O)O[C@@H]4O[C@H](CO)[C@@H](O)[C@H](O)[C@H]4O)[C@@H]2CC[C@]1(O[C@@H]1O[C@H](CO)[C@@H](O)[C@H](O)[C@H]1O[C@@H]1O[C@H](CO)[C@@H](O)[C@H](O)[C@H]1O)C3 [Stevioside],0.296
5,COc1cc2c(c(O)c1OC)-c1c(cc(OC)c(OC)c1OC)C[C@@H](C)[C@@H](C)C2 [Schisanhenol],-0.0391
6,CC1(C)CC[C@]2(C(=O)O)CC[C@]3(C)C(=CC[C@@H]4[C@@]5(C)C[C@@H](O)[C@H](O)C(C)(C)[C@@H]5CC[C@]43C)[C@@H]2C1 [Maslinic Acid],-0.0914
7,C[C@@H]1O[C@@H](Oc2c(-c3ccc(O)c(O)c3)oc3cc(O)cc(O)c3c2=O)[C@H](O)[C@H](O)[C@H]1O [Quercitrin],0.0282
8,O=C(O)/C=C/c1ccc(O)c(O)c1 [Caffeic Acid],0.156
9,O=C(O)c1cc(O)c2c(c1)[C@H]([C@H]1c3cc(CO)cc(O)c3C(=O)c3c(O[C@@H]4O[C@H](CO)[C@@H](O)[C@H](O)[C@H]4O)cccc31)c1cccc(O[C@@H]3O[C@H](CO)[C@@H](O)[C@H](O)[C@H]3O)c1C2=O [Sennoside C],0.148
10,O=c1c(O[C@@H]2O[C@H](CO)[C@@H](O)[C@H](O)[C@H]2O[C@@H]2O[C@H](CO)[C@@H](O)[C@H](O)[C@H]2O)c(-c2ccc(O)c(O)c2)oc2cc(O)cc(O)c12 [Baimaside],0.114
11,COc1cc2c(=O)c(-c3ccc(O)cc3)coc2cc1O [Glycitein],0.1
12,COc1cc2ccc(=O)oc2cc1OC [Scoparone],0.0853
13,OC[C@H]1NC[C@H](O)[C@@H](O)[C@@H]1O [1-Deoxynojirimycin],0.0442
14,C=CCc1ccc(O)c(OC)c1 [Eugenol],-0.0172
15,COc1ccc2cc1Oc1ccc(cc1)C[C@H]1c3cc(c(OC)cc3CCN1C)Oc1c(OC)c(OC)cc3c1[C@H](C2)N(C)CC3 [Tetrandrine],-0.328
16,NC(=O)c1cccnc1 [Nicotinamide],0.186
17,O=C(CCc1ccc(O)cc1)c1c(O)cc(O)cc1O[C@@H]1OC(CO)[C@@H](O)[C@@H](O)C1O (some centres not stated) [Phloridzin],0.0182 ± 0.039
18,O=c1oc2c(O)c(O)cc3c(=O)oc4c(O)c(O)cc1c4c23 [Ellagic Acid],-0.174

row,SMILES,HR repair efficiency (log10)
1,COc1ccc(-c2cc(=O)c3c(O)cc(O)cc3o2)cc1 [Acacetin],0.0794
2,O=C1C[C@@H](c2ccc(O[C@@H]3O[C@H](CO)[C@@H](O)[C@H](O)[C@H]3O)cc2)Oc2cc(O)ccc21 [Liquiritin],-0.0906
3,COC(=O)[C@H]1O[C@@H](Oc2cc3oc(-c4ccc(O)cc4)cc(=O)c3c(O)c2O)[C@H](O)[C@@H](O)[C@@H]1O [Scutellarin Methyl Ester],-0.014
4,O=C(O)C(O)Cc1ccc(O)c(O)c1 (configuration not stated) [Sodium Danshensu],0.0346
5,O=C(O[C@@H]1Cc2c(O)cc(O)cc2O[C@H]1c1cc(O)c(O)c(O)c1)c1cc(O)c(O)c(O)c1 [(-)Gallocatechin gallate],0.0198
6,COc1ccc(-c2cc(=O)c3c(O)c(OC)c(O)cc3o2)cc1 [Pectolinarigenin],-0.0222
7,CC(C)=CCc1c(-c2ccc(O)cc2O)oc2c3c(cc(O)c2c1=O)OC(C)(C)C=C3 [Morusin],-0.298
8,CC(=O)[C@H]1CC[C@H]2[C@@H]3CCC4=CC(=O)CC[C@]4(C)[C@H]3CC[C@]12C [Lutin],0.268
9,O=C(/C=C/c1ccc(O)c(O)c1)O[C@H](C(=O)O)[C@H](OC(=O)/C=C/c1ccc(O)c(O)c1)C(=O)O [Chicoric Acid],0.107
10,C[C@@]12C[C@@]3(O)O[C@@H](O1)[C@]1(COC(=O)c4ccc(O)cc4)[C@@H]3C[C@]12O[C@@H]1O[C@H](CO)[C@@H](O)[C@H](O)[C@H]1O [Oxypaeoniflorin],0.0237
11,COc1cc2ccc(=O)oc2cc1O [Scopoletin],-0.177
12,COc1cc(O)cc(O)c1C(=O)/C=C/c1ccccc1 [Cardamonin],-0.195
13,O=c1oc2c(O)cc(O)cc2c2oc3cc(O)c(O)cc3c12 [Isodemethylwedelolacton],0.0907
14,CC1(C)O[C@H]1COc1c2ccoc2cc2oc(=O)ccc12 [Oxypeucedanin],0.0078
15,COc1cc(OC)c2ccc(=O)oc2c1 [Citropten],0.0946
16,COc1cc(/C=C/C(=O)CC(=O)/C=C/c2ccc(O)c(OC)c2)ccc1O [Curcumin],-0.113
17,C=C[C@H]1[C@H](O[C@@H]2O[C@H](CO)[C@@H](O)[C@H](O)[C@H]2O)OC=C(C(=O)OC)[C@H]1CC(=O)O [Secoxyloganin],-0.19
18,C=C(C)[C@@H]1CC[C@]2(C(=O)O)CC[C@]3(C)[C@H](CC[C@@H]4[C@@]5(C)CC[C@H](O[C@@H]6OC[C@H](O)[C@H](O)[C@H]6O[C@@H]6O[C@@H](C)[C@H](O)[C@@H](O)[C@H]6O)[C@@](C)(CO)[C@@H]5CC[C@]43C)[C@@H]12 [Anemoside A3],0.0291
